Screening data from PubChem.
Apoferritin bind: candidate novel general anesthetic via apoferritin binding | P02791 | Potency, µM (titrated, usually from 77.5 µM), for inactives: at the top dose activity change, negative = displacement, hits mostly inhibitors | 0.074% of 350,000 active | apoferritin/1-aminoanthracene competitive binding, fluorescence; note: potency is the fitted concentration of half-maximal effect; % is set by controls: 0 for no effect and ±100 for the full control effect; nearly all actives have a fitted effect of over 20% in size
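Probe: 1-aminoanthracene (50% saturated, PBS). Protein: horse-spleen apoferritin, 10 uM. Incubation: 10 min, room temperature. Detection: 380 nm excitation, 535 nm emission. Analysis: normalized response, four-parameter Hill.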
RGS12 GoLoco inh-1: inhibitors of human Gai1-RGS12 GoLoco interaction (red fluorophore) | P63096 | Gai1:RGS12 GoLoco peptide FP, rhodamine, 10 min | Potency, µM (titrated, usually from 61.6 µM), for inactives: top-dose activity, negative = inhibition, most hits filed as inhibitors | 0.44% of 230,000 active; active = well fitted inhibition curve with a large enough effect, not every such curve was filed as active; inactive = no such curve, though single readings can be large or run the other way; note: potency is the fitted concentration of half-maximal effect; % is set by controls: 0 for no effect and ±100 for the full control effect; nearly all actives have a fitted effect of over 30% in size
BRCA1 expr up: activators of BRCA1 expression | Potency, µM (series often up to 46.1 µM), without a hit: at the highest dose activation, hits mostly activators | MCF7-BRCA1-FFLuc reporter, luminescence, 48 h; response scale: scaled: vehicle 0%, 10 µM genistein 100% | 1.1% of 380,000 active | AID 624202; note: potency is the fitted concentration of half-maximal effect; nearly all actives have a fitted effect of over 80% in size
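Activators of BRCA1 expression were detected as increased firefly luciferase luminescence in engineered MCF7 cells after 48 h compound incubation. Signals were scaled to genistein 10 microM as full activation.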
ERG-DNA inh: blocks human ERG Ets domain binding to DNA. P11308. fluorescence polarization, His-ERG Ets domain / labelled DNA. Potency, µM (titrated, usually from 76.9 µM), inactives show top-dose FP activity, negative = inhibition, actives largely listed as inhibitors. 0.028% of 370,000 active. AID 624246; active = well fitted inhibition curve with a large enough effect in the polarisation, with a control signal flat; inconclusive = small, poorly fitted or top-dose-only effect, or effect the other way, or a change in a side signal; inactive = no such curve, though single readings can be large or run the other way; the % refers to the polarisation;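 note: polarization taken with two DNA probes labelled with fluorescein and Texas red; potency is the fitted concentration of half-maximal effect; % of control where 0% means no effect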
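His-tagged ERG Ets domain (1 uM in the protein solution; 300mM KCl, 50mM Tris-HCl, 1mM EDTA, 1mM DTT, pH 7.5) received compound, then a probe mix of 5 nM fluorescein-DNA and 100nM Texas-615-DNA. Fluorescence polarization was read for both dyes.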
RGS12 GoLoco inh-2: RGS12 (human) GoLoco motif inhibition, red FP; AID 2390; 50% of 110 active; Gai1/rhodamine-RGS12 GoLoco peptide fluorescence polarization; shares compounds with RGS12 GoLoco inh-1; Potency, µM (doses to about 57.1 µM), without a hit: at the highest dose activity, negative = inhibition, most hits filed as inhibitors
* = called active by the depositor; i = inactive; ? = inconclusive; nt = not tested or not shown; ! = not active in a repeat; [ ] = remark or other dose. A selection: hits, their analogues and other compounds. The true share with any hit is near 1.2%. Unless noted, calls come from the whole dose curve; as a rule, active = well fitted curve in the direction sought with a large enough effect; inconclusive = small, poorly fitted or top-dose-only effect, or another doubt; inactive = no such curve, though single readings can be large; an effect the other way counts as inactive or inconclusive.

SMILES	Apoferritin bind	RGS12 GoLoco inh-1	BRCA1 expr up	ERG-DNA inh	others
C[C@@H]1CC[C@@H]2N(C1)C[C@H]1[C@@](O)([C@H](O)C[C@]3(O)[C@H]4CC[C@H]5[C@]6(O)O[C@]4(C[C@]13O)[C@@]5(C)CC[C@@H]6O)[C@@]2(C)O	nt	-8.3%[14.2 µM]	nt	nt
Cc1cccc2c3c(ccc12)C1=C(C(=O)C3=O)[C@@H](C)CO1	0.0%	nt	nt	nt
CCCCC[CH2][Hg][S]C1=C2N=CNC2NC(N)=N1 (configuration not stated)	nt	-70.7%[14.2 µM]	nt	nt
O=C(O)C[SH+]CC(=O)O.O=C(O)C[SH+]CC(=O)O.[Cu]	nt	2.2%[14.2 µM]	nt	nt
CN(C)C(=O)Oc1c(Cl)cc(Cl)c2ccccc12	?	9.8%	-30.1%	11.4%
C[C@@H]1O[C@@H](O[C@H]2CC[C@@H](O[C@H]3[C@H](O)C[C@H](c4ccc5c(c4O)C(=O)C4=C(C5=O)[C@@]5(O)C(=O)C[C@](C)(O[C@H]6CC[C@H](O[C@H]7C=CC(=O)[C@H](C)O7)[C@H](C)O6)C[C@@]5(O)C=C4)O[C@@H]3C)O[C@H]2C)C=CC1=O	-23.8%	nt	nt	nt
C=C[C@@H]1CN2CC[C@H]1CC2[C@H](O)c1ccnc2ccccc12 (some centres not stated)	nt	-5.3%[14.2 µM]	nt	nt
O=C(O)[C@H]1C2c3ccccc3C(c3ccccc32)[C@@H]1C(=O)NCC1CC1	nt	4.6%[14.2 µM]	nt	nt
CCN(CC)C(=O)c1ccc(NC(=O)c2cccc(F)c2)cc1	?	-2.5%	11.2µM*	-4.7%
Oc1ccc2c3c1O[C@H]1c4[nH]c5c(c4C[C@@]4(O)[C@@H](C2)N(CC2CC2)CC[C@]314)C[C@]1(O)[C@H]2Cc3ccc(O)c4c3[C@@]1(CCN2CC1CC1)[C@@H]5O4	nt	-7.6%	nt	nt
O=[As](O)(O)c1ccc(N=Nc2ccc([As](=O)(O)O)cc2)cc1	nt	7.2%[14.2 µM]	nt	nt
CCCC[N+]12CCC(CC1)C(=C(c1ccccc1)c1ccccc1)C2	-11.0%	7.94µM*	-13.2%	-8.1%	RGS12 GoLoco inh-2=15.8µM*
COc1ccc(-n2nc(C(=O)NCC(=O)N3CCC4(CC3)OCCO4)c3ccccc3c2=O)cc1Cl	-15.3%	nt	10µM*	-5.5%
CCOC(=O)C1CCCN(c2ccc([N+](=O)[O-])c3nonc23)C1 (configuration not stated)	4.2%	15.8µM*	-21.7%	3.16µM*
CNc1ccccc1C(=O)O	-7.7%	5.0%	nt	nt
c1cc(CCN2CCCC2)ccn1	3.4%	7.08µM*	9.3%	-5.5%
O=C1/C(=C\c2ccccc2)C[C@@]2(O)[C@H]3Cc4ccc(O)c5c4[C@@]2(CCN3CC2CC2)[C@H]1O5	-8.7%	-24.5%	nt	nt
CC(=O)[O-].CC(=O)[O-].O.O.[Cd+2]	nt	-4.1%	nt	nt
NC(N)=Nc1ccc2[nH]c3c(c2c1)C[C@@]1(O)[C@H]2Cc4ccc(O)c5c4[C@@]1(CCN2CC1CC1)[C@H]3O5	nt	2.82µM*	-14.2%	8.3%	RGS12 GoLoco inh-2=7.94µM*
O=C(O)CN1CCN(CC(=O)O)CC(=O)[O][Hg][O]C(=O)C1	nt	0.447µM*	nt	nt
CCC(=O)OC1CCC2C3CCC4=CC(=O)CC[C@@]4(C)C3CC[C@]12C (some centres not stated)	?	14.1µM*	nt	nt
CC1(C)CCC(C)(C)c2c1ccc(O)c2Cc1c(O)ccc2c1C(C)(C)CCC2(C)C	nt	1.2%[14.2 µM]	nt	nt
C/C(=N\OC(=O)NC(C)C)c1sc(-c2ccc(Cl)cc2)nc1C	?	1.4%	48.8%	-19.6%
COc1cccc(C2CCN(CC(=O)Nc3cc(Cl)ccc3OC)CC2O)c1 (configuration not stated)	-12.3%	nt	-13.1%	20µM*
CN(C)[C@@H]1C(=O)C(C(N)=O)=C(O)[C@]2(O)C(=O)C3=C(O)c4c(O)cccc4[C@](C)(O)[C@H]3C[C@@H]12	nt	-22.0%[14.2 µM]	nt	nt
SMILES	Apoferritin bind	RGS12 GoLoco inh-1	BRCA1 expr up	ERG-DNA inh	others
Cc1ccc(N2CCN(C(=O)c3cn(CC4CCCCC4)nn3)C(C)C2)cc1 (configuration not stated)	nt	nt	2.51µM*	-12.2%
COc1ccc(N=C2SCCCN2C)cc1	-9.4%	7.94µM*	-2.0%	-7.5%
C[C@H](c1ccccc1)N1CCN([C@@H](C)c2ccccc2)CC1	nt	1.9%[14.2 µM]	nt	nt
O=c1c2cc(N3CCOCC3)ccc2[nH]c(=S)n1Cc1ccc(Cl)cc1	1.8%	-9.8%	11.2µM*	-0.1%
CC1=NN(c2ccc(S(=O)(=O)O)cc2C)C(=[OH+])[C@H]1N=Nc1cc(S(=O)(=O)O)ccc1C(=O)O.O.[Cr]	nt	9.9%[14.2 µM]	nt	nt
CCOP(=O)(Oc1ccccc1)c1c([N+](=O)[O-])cc(C(F)(F)F)cc1[N+](=O)[O-] (configuration not stated)	-1.4%	nt	-1.6%	-3.0%
O=S(=O)(O)/C(=C\c1ccccc1)c1ccccc1 (tested in a mixture with another compound)	nt	5.4%[14.2 µM]	nt	nt
Oc1ccc([C@H](O)C2CCCCN2)cc1O (some centres not stated)	nt	4.5%[14.2 µM]	nt	nt
O=C(O)c1ccccc1-c1c2cc(Br)c(=O)cc-2oc2[c]([Hg])c(O)c(Br)cc12	322.2%	1.12µM*	nt	nt
CCC(=O)Nc1ccc(C(=O)OCc2ccccc2Cl)cc1	-23.3%	6.8%	7.08µM*	-21.2%
CO[C@@H]([CH2][Hg])CN1C(=O)c2ccccc2S1(=O)=O.Cn1c(=O)c2nc[nH]c2n(C)c1=O	nt	-8.6%[14.2 µM]	nt	nt
CN1C(=O)N(C)C(=O)C(CCc2ccncc2)(CCc2ccncc2)C1=O	-2.4%	17.1%	0.8%	2.0%
CC[n+]1c(-c2ccccc2)c2cc(N)ccc2c2ccc(N)cc21	-23.0%	5.62µM*	-89.5%	15.8µM*
COc1cc2c(cc1OC)-c1c(OC)c(OC)cc3c1C(C2)N(C)CC3 (configuration not stated)	-7.7%	4.3%	-18.2%	-8.8%
O=C(O)CCn1cc(C=C2C(=O)NC(=S)NC2=O)c(-c2ccccc2)n1	-10.8%	28.2µM*	1.7%	4.9%
COc1ccc(C(=O)O)cc1OC	-9.2%	31.6µM*	0.1%	-3.5%
O=S(=O)(NCCO)c1cc[c]([Sb])cc1	nt	5.2%[14.2 µM]	nt	nt
Cc1cc[c]([Sb]2[O]C([C@H](O)[C@H](O)C(=O)O)[C@@H](CO)[O]2)cc1 (some centres not stated)	nt	1.2%[14.2 µM]	nt	nt
CCC1=C(C[C@H]2NCCc3cc(OC)c(OC)cc32)C[C@H]2c3ccccc3CCN2C1	nt	9.9%[14.2 µM]	nt	nt
CN1C[C@H](CO)C=C2c3cccc4[nH]cc(c34)C[C@H]21	-4.2%	12.6µM*	11.2%	-13.4%
C[C@@]12Cc3cnc(-c4ccccc4)nc3C[C@@H]1CC[C@@H]1[C@H]3CC[C@@](C)(O)[C@]3(C)CC[C@@H]12	nt	7.1%[14.2 µM]	nt	nt
CC(=O)C1CCC2C3CCC4=CC(=O)CCC4(C)C3CCC12C (configuration not stated)	-3.4%	nt	nt	nt
C=C1C(O)(c2ccccc2)C2CC[N+]1(C)CC2 (configuration not stated)	-3.7%	10µM*	-11.6%	nt	RGS12 GoLoco inh-2=?
C[N+]12CCC(CC1)C(C#N)(N1CCOCC1)C2 (configuration not stated)	-15.7%	2.24µM*	21.0%	2.0%	RGS12 GoLoco inh-2=?
N[C@@H](Cc1cc(I)c(O)c(I)c1)C(=O)O	5.5%	3.16µM*!	1.7%	?	RGS12 GoLoco inh-2=?
CCOC(=O)c1ccc(NC(=O)CSc2cc(=O)n(CC)c3ccccc23)cc1	?	nt	nt	-1.7%
CCCOP(=O)(O)c1c([N+](=O)[O-])cc(C(F)(F)F)cc1[N+](=O)[O-] (tested in a mixture with another compound)	-14.0%	5.9%	10µM*	nt
